Test results as given in PubChem BioAssay.
For part of these data: Measured potencies and affinities stand elsewhere. Calls of active or inactive are those of the source.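 Rule for the calls, unless noted: active = primary screen inhibitor hit that blocks the TRPC4 channel at some tested dose, yielding a dose curve; inactive = the rest.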

What was measured:
[1] = tested on: TRPC4 beta (transient receptor potential cation channel C4), mouse; assay: activators of mouse TRPC4 channel, confirmation, cell-based, Fluo4 calcium, HEK293 TRPC4beta/mu-opioid, duplicates, 10 µM (AID 2426;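 active = fluorescence ratio normalized to control raised more than 50% in primary screen plus both repeat runs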); conditions: Fluo4 calcium fluorescence, at 10 µM; active compounds read high
[2] = tested on: transient receptor potential cation channel C4 beta (TRPC4), mouse; assay: activators of mouse TRPC4 channel, confirmation, cell-based, second round, Fluo4, HEK293 TRPC4beta/mu-opioid, 1 µM (AID 2461;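 active = primary screen active and over 50% activation in each of two duplicate runs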); conditions: Fluo4 calcium fluorescence, at 1 µM; active compounds read high
[3] = tested on: TRPC4 (transient receptor potential cation channel C4 beta), mouse; assay: positive allosteric modulators of mouse TRPC4, confirmation, cell-based, second round, Fluo-4, HEK293 TRPC4beta/mu-opioid, 1 µM (AID 2554;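 active = primary screen hit whose fluorescence ratio, in both repeats, exceeds the weak agonist control mean by 3 SD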); conditions: DAMGO EC20, Fluo-4 calcium flux, at 1 µM; active compounds read high
[4] = tested on: TRPC4 beta (transient receptor potential cation channel C4), mouse; assay: positive allosteric modulators of mouse TRPC4, confirmation, cell-based, Fluo-4, HEK293 TRPC4beta/mu-opioid (AID 2555;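 active = primary screen hit whose calcium fluorescence ratio, in both repeats, exceeds the weak agonist control mean by 3 SD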); conditions: DAMGO EC20, Fluo-4 calcium flux, at 10 µM; active compounds read high
[5] = molecular target: Short transient receptor potential channel 4 (Mus musculus) (UniProt Q9QUQ5); assay: inhibitors of mouse TRPC4 channel, confirmation, cell-based, Fluo4, HEK293 TRPC4beta/mu-opioid (AID 2636;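 active = calcium signal cut by more than 3 SD below the full-agonist control yet still positive, in both repeats and the earlier primary screen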); conditions: DAMGO, Fluo4 calcium flux, at 10 µM; active compounds read high
Sequence of Short transient receptor potential channel 4 (Mus musculus) (Q9QUQ5 whole entry, looked up): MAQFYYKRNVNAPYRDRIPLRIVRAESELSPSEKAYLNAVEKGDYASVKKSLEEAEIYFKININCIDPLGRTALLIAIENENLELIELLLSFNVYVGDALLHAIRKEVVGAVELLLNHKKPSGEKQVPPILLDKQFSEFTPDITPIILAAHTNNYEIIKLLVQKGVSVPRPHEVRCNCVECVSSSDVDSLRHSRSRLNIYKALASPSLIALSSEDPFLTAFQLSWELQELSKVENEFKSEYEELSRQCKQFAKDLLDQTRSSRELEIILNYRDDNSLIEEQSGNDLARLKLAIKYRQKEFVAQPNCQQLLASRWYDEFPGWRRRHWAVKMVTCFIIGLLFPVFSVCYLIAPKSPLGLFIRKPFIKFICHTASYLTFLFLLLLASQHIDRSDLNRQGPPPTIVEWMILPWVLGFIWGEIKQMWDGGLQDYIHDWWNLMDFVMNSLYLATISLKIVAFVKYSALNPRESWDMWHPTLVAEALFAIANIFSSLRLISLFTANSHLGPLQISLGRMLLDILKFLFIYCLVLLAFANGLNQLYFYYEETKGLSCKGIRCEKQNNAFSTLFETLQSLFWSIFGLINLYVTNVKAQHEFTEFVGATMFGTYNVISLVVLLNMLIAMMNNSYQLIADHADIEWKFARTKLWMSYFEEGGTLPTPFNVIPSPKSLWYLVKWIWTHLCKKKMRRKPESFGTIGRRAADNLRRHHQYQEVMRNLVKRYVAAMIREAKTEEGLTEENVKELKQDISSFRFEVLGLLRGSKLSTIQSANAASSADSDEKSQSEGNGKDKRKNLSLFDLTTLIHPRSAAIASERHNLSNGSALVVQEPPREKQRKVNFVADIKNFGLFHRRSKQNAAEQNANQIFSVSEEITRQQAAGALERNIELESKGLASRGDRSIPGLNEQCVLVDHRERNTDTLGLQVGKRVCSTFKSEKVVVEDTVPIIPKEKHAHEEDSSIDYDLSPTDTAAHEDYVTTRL

[6] = molecular target: Short transient receptor potential channel 4 (Mus musculus) (UniProt Q9QUQ5); assay: inhibitors of mouse TRPC4 channel, confirmation, cell-based, second round, Fluo4, HEK293 TRPC4beta/mu-opioid, 1 µM (AID 2637;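 active = calcium signal ratio cut to more than 3 SD under the fully stimulated control mean yet still positive, in both repeats and the primary screen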); conditions: Fluo4 calcium flux, DAMGO, at 1 µM; active compounds read high
[7] = molecular target: Short transient receptor potential channel 4 (Mus musculus) (UniProt Q9QUQ5); assay: mouse TRPC4 channel activators, dose response, cell-based, HEK293 TRPC4/mu-opioid, Fluo-4 calcium (AID 434937;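 active = primary screen activator hit with a dose response curve and TRPC4 channel activation at any tested dose; inactive = no activation, no dose response, or not a primary hit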)
[8] = molecular target: Short transient receptor potential channel 4 (Mus musculus) (UniProt Q9QUQ5); assay: TRPC4 positive allosteric modulators, dose response, cell-based, HEK293 TRPC4/mu-opioid, Fluo-4 calcium, EC20 DAMGO (AID 434941;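 active = earlier screen potentiator hit that boosts the TRPC4 ion channel at some dose, with a dose response; inactive = no potentiation, no dose response, or not a prior hit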;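 note: calcium entry triggered by an EC20 dose of DAMGO at the co-expressed mu-opioid receptor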)
[9] = molecular target: Short transient receptor potential channel 4 (Mus musculus) (UniProt Q9QUQ5); assay: mouse TRPC4 channel inhibitors, dose response, cell-based, HEK293 TRPC4/mu-opioid, Fluo-4 calcium (AID 434942)
[10] = molecular target: Short transient receptor potential channel 6 (Mus musculus) (UniProt Q61143); assay: inhibition of mouse TRPC6 channel, confirmation, selectivity assay for TRPC4 inhibitor project, cell-based, HEK293, membrane potential dye, duplicate (AID 434948;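 active = active in primary screen and both duplicates, each dropping signal beyond three positive-control SD with fluorescence still positive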); conditions: HEK293 TRPC6, membrane potential dye fluorescence, at 10 µM, stimulated with maximal-effect acetylcholine; active compounds read high
Sequence of Short transient receptor potential channel 6 (Mus musculus) (Q61143 whole entry, looked up): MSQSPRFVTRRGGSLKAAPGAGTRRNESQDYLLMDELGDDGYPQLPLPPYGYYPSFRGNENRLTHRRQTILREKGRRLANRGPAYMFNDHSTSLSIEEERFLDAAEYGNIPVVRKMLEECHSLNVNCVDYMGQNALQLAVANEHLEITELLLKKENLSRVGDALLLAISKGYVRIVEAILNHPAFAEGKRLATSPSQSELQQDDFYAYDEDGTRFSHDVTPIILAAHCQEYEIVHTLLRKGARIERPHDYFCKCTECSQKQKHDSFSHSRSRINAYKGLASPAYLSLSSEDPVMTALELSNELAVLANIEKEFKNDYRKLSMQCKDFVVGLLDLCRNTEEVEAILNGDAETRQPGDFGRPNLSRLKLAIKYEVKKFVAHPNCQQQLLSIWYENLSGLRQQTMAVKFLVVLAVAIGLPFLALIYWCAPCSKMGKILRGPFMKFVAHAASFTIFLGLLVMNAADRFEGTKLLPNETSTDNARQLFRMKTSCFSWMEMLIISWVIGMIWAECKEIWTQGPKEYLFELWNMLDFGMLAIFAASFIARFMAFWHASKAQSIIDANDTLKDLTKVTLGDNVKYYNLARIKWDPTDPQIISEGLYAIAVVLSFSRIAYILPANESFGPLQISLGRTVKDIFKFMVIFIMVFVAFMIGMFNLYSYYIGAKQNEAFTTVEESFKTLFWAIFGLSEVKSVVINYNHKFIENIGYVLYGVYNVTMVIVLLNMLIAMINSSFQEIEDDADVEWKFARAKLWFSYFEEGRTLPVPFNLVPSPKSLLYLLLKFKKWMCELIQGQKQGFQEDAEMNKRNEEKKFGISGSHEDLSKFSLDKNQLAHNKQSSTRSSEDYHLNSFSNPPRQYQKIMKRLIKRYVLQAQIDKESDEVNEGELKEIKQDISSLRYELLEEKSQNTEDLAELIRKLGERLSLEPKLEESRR

[11] = molecular target: Short transient receptor potential channel 6 (Mus musculus) (UniProt Q61143); assay: activation of mouse TRPC6 channel, confirmation, selectivity assay for TRPC4 activator project, cell-based, HEK293, membrane potential dye, duplicate (AID 434950;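 active = membrane potential signal rise above negative control mean plus 3 SD in both duplicates, also active in the earlier TRPC4 screen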); conditions: HEK293 TRPC6, membrane potential fluorescence, at 10 µM; active compounds read high
[12] = molecular target: Short transient receptor potential channel 6 (Mus musculus) (UniProt Q61143); assay: TRPC6 potentiation by TRPC4 potentiator hits, confirmation, selectivity assay for TRPC4 potentiator project, HEK293 cells, membrane potential dye, duplicate (AID 434952;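 active = compound raising the membrane signal above positive-control mean plus 3 SD in both repeats, and a primary screen hit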); conditions: HEK293 TRPC6, membrane potential dye fluorescence, at 10 µM, maximal acetylcholine added after compound; active compounds read high
[13] = molecular target: Short transient receptor potential channel 4 (Mus musculus) (UniProt Q9QUQ5); assay: calcium flux activators in TRPC4/5HT1a cells, counter-screen for TRPC4 activator project, cell-based, second counter screen, HEK293 TRPC4/5HT1a, Fluo-4 (AID 434977;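 active = calcium signal rise above buffer-control mean plus 5 SD in both duplicates, and also a hit in the primary screen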); conditions: Fluo-4 calcium flux, at 10 µM; active compounds read high
[14] = calcium flux inhibitors in TRPC4/5HT1a cells, confirmation, counter-screen for TRPC4 inhibitor project, cell-based, second counter screen, HEK293 TRPC4/5HT1a, Fluo-4 (AID 434978;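 active = primary screen active whose calcium signal fell more than 3 SD beyond the full-serotonin control mean in both duplicate plates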;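 for outcome: serotonin given first at submaximal then at maximal dose after compound preincubation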); conditions: Fluo-4 calcium flux, at 10 µM, serotonin added to trigger calcium flux; active compounds read high
[15] = tested on: TRPC4 (mouse), co-expressed with 5HT1a in HEK293; assay: calcium flux potentiators in TRPC4/5HT1a cells, confirmation, counter-screen for TRPC4 potentiator project, cell-based, second counter screen, HEK293 TRPC4/5HT1a, Fluo-4 (AID 434979;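 active = signal rise over 3 SD above mean of control wells given weak agonist, in both repeats and first screen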); conditions: Fluo-4 calcium flux, at 10 µM, serotonin added at its EC20 dose; active compounds read high
[16] = calcium flux activation in mu-opioid HEK293 cells, confirmation, counter-screen for TRPC4 activator project, cell-based, HEK293 mu-opioid receptor line (AID 449723;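 active = hit in primary screen, with calcium signal over 5 SD above buffer well mean in both duplicates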;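 note: counter screen cells carry the mu-opioid receptor alone and lack TRPC4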); conditions: Fluo-4 calcium fluorescence, at 10 µM; active compounds read high
[17] = calcium flux enhancement in mu-opioid HEK293 cells, confirmation, counter-screen for TRPC4 allosteric potentiator project, cell-based, HEK293 mu-opioid receptor line (AID 449724;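 active = calcium signal rise more than 3 SD above the low-dose agonist control mean, in both duplicate plates and the primary screen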); conditions: Fluo-4 calcium flux, at 10 µM, compound added before EC20 DAMGO stimulus; active compounds read high

CCc1nc2ccccc2n1Cc1ccc(F)cc1
inactive: outcome [1] | outcome [2] | outcome [3] | outcome [4] | outcome [5] | outcome [6] | outcome [7] | outcome [8] | outcome [9] | outcome [10] | outcome [11] | outcome [12] | outcome [13] | outcome [14] | outcome [15] | outcome [16] | outcome [17]

CCCCN(C)CCNC(=S)Nc1ccc2nc(N3CCN(CC)CC3)cc(C)c2c1
active: potentiation [3] 11% | potentiation [15] 18%
inactive: outcome [1] | outcome [2] | outcome [4] | outcome [5] | outcome [6] | outcome [7] | outcome [8] | outcome [9] | outcome [10] | outcome [11] | outcome [12] | outcome [13] | outcome [14] | outcome [16] | outcome [17]

O=C(Cc1cn(Cc2cccc(Cl)c2)c2ccccc12)N1CCCC1
inactive: outcome [1] | outcome [2] | outcome [3] | outcome [5] | outcome [6] | outcome [7] | outcome [8] | outcome [9] | outcome [10] | outcome [11] | outcome [12] | outcome [13] | outcome [14] | outcome [16] | outcome [17]
active: potentiation [4] 10% | potentiation [15] 29.2%

CCN1CCN(c2ccc(S(=O)(=O)N3CCCCC3)cc2NC(=O)c2cccc(F)c2)CC1
active: potentiation [15] 18.4%
inactive: outcome [1] | outcome [2] | outcome [3] | outcome [4] | outcome [5] | outcome [6] | outcome [7] | outcome [8] | outcome [9] | outcome [10] | outcome [11] | outcome [12] | outcome [13] | outcome [14] | outcome [16] | outcome [17]

CC(C)CN(C(=O)COC(=O)CCC(=O)c1ccc(Cl)cc1)c1c(N)n(Cc2ccccc2)c(=O)[nH]c1=O
inactive: outcome [1] | outcome [2] | outcome [3] | outcome [4] | outcome [5] | outcome [6] | outcome [7] | outcome [8] | outcome [9] | outcome [10] | outcome [11] | outcome [12] | outcome [13] | outcome [14] | outcome [15] | outcome [16] | outcome [17]

CC(C)C(=O)N1CCN(c2nc(-c3ccccc3)c3c(c2C#N)CCCC3)CC1
inactive: outcome [1] | outcome [2] | outcome [3] | outcome [5] | outcome [6] | outcome [7] | outcome [8] | outcome [9] | outcome [10] | outcome [11] | outcome [12] | outcome [13] | outcome [14] | outcome [16] | outcome [17]
active: potentiation [4] 26% | potentiation [15] 29.4%

CCn1cc(CN2CCC(n3nccc3NC(=O)CCOc3ccccc3)CC2)c(C)n1
inactive: outcome [1] | outcome [2] | outcome [3] | outcome [4] | outcome [5] | outcome [6] | outcome [7] | outcome [8] | outcome [9] | outcome [10] | outcome [11] | outcome [12] | outcome [13] | outcome [14] | outcome [15] | outcome [16] | outcome [17]

C/C(=N\N1CCN(C)CC1)c1ccc(Cl)c(Cl)c1
inactive: outcome [1] | outcome [2] | outcome [3] | outcome [4] | outcome [5] | outcome [6] | outcome [7] | outcome [8] | outcome [9] | outcome [10] | outcome [11] | outcome [12] | outcome [13] | outcome [14] | outcome [16] | outcome [17]
active: potentiation [15] 13.3%

O=[N+]([O-])c1c(Nc2cccc(O)c2)cc(Cl)c2nonc12
inactive: outcome [1] | outcome [2] | outcome [3] | outcome [4] | outcome [5] | outcome [6] | outcome [7] | outcome [8] | outcome [9] | outcome [10] | outcome [11] | outcome [12] | outcome [13] | outcome [14] | outcome [15] | outcome [16] | outcome [17]

Clc1ccc2nc(CN3CCCc4ccccc43)cn2c1
inactive: outcome [1] | outcome [2] | outcome [3] | outcome [5] | outcome [6] | outcome [7] | outcome [8] | outcome [9] | outcome [10] | outcome [11] | outcome [12] | outcome [13] | outcome [14] | outcome [16] | outcome [17]
active: potentiation [4] 12% | potentiation [15] 28%

C=CCn1c(=N)n(CC(O)COc2ccccc2OC)c2ccccc21 (stereo not given)
inactive: outcome [1] | outcome [2] | outcome [3] | outcome [4] | outcome [5] | outcome [6] | outcome [7] | outcome [8] | outcome [9] | outcome [10] | outcome [11] | outcome [12] | outcome [13] | outcome [14] | outcome [15] | outcome [16] | outcome [17]

Cc1ccc(-c2ccc3c(c2)S(=O)(=O)c2ccccc2C3=O)cc1
inactive: outcome [1] | outcome [2] | outcome [3] | outcome [4] | outcome [5] | outcome [6] | outcome [7] | outcome [8] | outcome [9] | outcome [10] | outcome [11] | outcome [12] | outcome [13] | outcome [14] | outcome [15] | outcome [16] | outcome [17]

Clc1ccc(OCCCc2nc(-c3ccncc3)no2)c(Cl)c1
inactive: outcome [1] | outcome [2] | outcome [3] | outcome [4] | outcome [6] | outcome [7] | outcome [8] | outcome [9] | outcome [10] | outcome [11] | outcome [12] | outcome [13] | outcome [15] | outcome [16] | outcome [17]
active: inhibition [5] 91% | inhibition [14] 30.7%

Cc1cccc(NC(=O)CNC(=O)CN2C(=O)NC3(CCCCC3C)C2=O)c1C (stereo not given)
inactive: outcome [1] | outcome [2] | outcome [3] | outcome [4] | outcome [5] | outcome [6] | outcome [7] | outcome [8] | outcome [9] | outcome [10] | outcome [11] | outcome [12] | outcome [13] | outcome [14] | outcome [15] | outcome [16] | outcome [17]

Cc1cc(Nc2ccccc2O)c2ccccc2n1
inactive: outcome [1] | outcome [2] | outcome [3] | outcome [4] | outcome [5] | outcome [6] | outcome [7] | outcome [8] | outcome [9] | outcome [10] | outcome [11] | outcome [12] | outcome [13] | outcome [14] | outcome [15] | outcome [16] | outcome [17]
